Data reported in PubChem BioAssay AID624329 (National Center for Advancing Translational Sciences (NCATS), 2012).
Results filed as inconclusive are left out. Values without a mark were called inactive. Active and inactive are the calls of the source. Calls follow the shape of the dose curve; as a rule, active = well fitted curve in the direction sought with a large enough effect; inconclusive = small, poorly fitted or top-dose-only effect; inactive = flat fitted curve, though single readings scatter.

Experiment: Quantitative high throughput screen for delayed death inhibitors of the malarial parasite plastid: Hit Validation with 3D7 at 48 hr using Flow Cytometry
Conditions: P. falciparum 3D7 growth, flow cytometry SYBR/MitoTracker; fraction of growth remaining: at 50 µM (top of the series)
Source text: The goal of this screen is to discover new antimalarial compounds that act by inhibiting the development of the apicoplast organelle in the malarial parasite Plasmodium falciparum. Some antibiotics, such as azithromycin and tetracycline, are known to interfere with the apicoplast translational machinery, and have a potent antimalarial effect. […] We developed a cell-based quantitative high throughput screen that leverages this "delayed death" phenotype to enrich for compounds that target the apicoplast. To detect small molecules that cause the delayed death phenotype, erythrocytes infected with firefly luciferase-expressing parasites were incubated with compounds for either one or two generations, corresponding to 48 and 96 hours, respectively. Growth inhibition was detected by a decrease in luciferase activity. Compounds that inhibited parasite growth in the second generation at least five-fold more potently than in the first generation were defined as delayed death inducing. These compounds were selected for confirmatory screening using a flow cytometry based assay. This hit validation assay used the 3D7 cell line and measured at 48 hours. NIH Molecular Libraries Probe Production Network [MLPCN] NIH Chemical Genomics Center [NCGC] MLPCN Grant: R21 NS059500 Assay Provider: David Fidock and Eric Ekland, Columbia University
Test compounds were diluted in 20 microliters of complete media (RPMI 1640 with 0.5% w/v Albumax (GIBCO), 24 mM sodium bicarbonate (Sigma) and 10 ug/mL gentamycin (Gibco)) in clear 384-well plates (Greiner). All liquid handling was conducted using a Bio Tek Precision 2000 pipetting system. Twenty microliters of infected erythrocytes, 0.2% parasitemia (for 48 hour time points) or 0.1% parasitemia (for 96 hour time points) were added to the compound dilutions (1% hematocrit, final concentration; 40 microliters, total culture volume). The assay plates were incubated for 48 hours, or 96 hours, at 37 masculine C in a humidified chamber (Billups- Rothenberg, Del Mar, CA, USA), gassed with 5%CO2/5%O2/ 90%N2. After one generation (48 hours), 5 microliters of culture were harvested and transferred to a second 384 well plate for fluorescent staining. Samples were stained with 30 microliters of 2 x SYBR Green I (Invitrogen) and 150nM MitoTracker Deep Red (Invitrogen) diluted in 0.9% NaCl, 0.2% dextrose (Baxter) supplemented with 2.5% Fetal Calf Serum (Gibco) (saline/FCS). Mature erythrocytes lack nuclei and mitochondria, therefore only parasitized erythrocytes retain the SYBR Green I and MitoTracker Deep Red. After 30 minutes at 37 masculine C, the stained cells were diluted in an additional 60 microliters of saline/FCS. The samples were harvested directly from the 384 well plate using a Hypercyt High Capacity Flow Platform (Intellicyt) paired with a C6 Flow Cytometer (Accuri). The flow cytometry files were analyzed using FlowJo software (FlowJo).
In the case of `COc1ccc(NC(=S)N2CCC(Cc3ccccc3)CC2)cc1OC`, the Potency is reported as 46.5 µM (active). For `CCOC(=O)c1ccc2c(c1)n(CC)c(/C=C/N(C)c1ccccc1)[n+]2CC`, the Potency was 1.52 µM (active). In the case of `CCOc1ccc(S(=O)(=O)Nc2cc(S(=O)(=O)N(CC)CC)ccc2N2CCCC2)cc1`, the Potency is reported as 12.5 µM (active). With `CCCCN(CCCNC(=O)c1ccc(CS(=O)(=O)c2ccc(OC)cc2)o1)Cc1ccccc1` the fraction of growth remaining was 0.163 (active). For `CCCCN(CCCNC(=O)C1CCN(C(=O)c2cc3sccc3n2C)CC1)Cc1ccccc1`, the Potency was 9.82 µM (active). For `O=C(CSc1ccc(-c2cccnc2)nn1)Nc1ccccc1C(F)(F)F`, the Potency was 12.4 µM (active). In the case of `CC1=Nc2cc(C(=O)N3CCCC3)ccc2Sc2ccc(C)cc21`, the fraction of growth remaining is reported as 0.151 (active). With `CCCCOc1ccc(N2C(N)=NC(N)=NC23CCCCC3)cc1` the Potency was 22.2 µM (active). For `O=C(NCc1cccnc1)c1ccc(NS(=O)(=O)c2ccccc2)cc1`, the Potency was 30.9 µM (active). For `O=C(CNC(=O)C1CCCCC1)OC(C(=O)c1ccccc1)c1ccccc1` (stereo not drawn), the “fraction of growth remaining” value was 0.652. In the case of `CCCc1c(CC)c(=N)c2ccccc2n1C`, the Potency is reported as 6.48 µM (active). With `Cc1ccc(-n2c(-c3ccc(Cl)cc3)c[n+]3c2CCC3)cc1` the Potency was 4.64 µM (active). For `CC(=O)NC[C@@H]1CN(c2ccc(N3CCOCC3)c(F)c2)C(=O)O1`, the “fraction of growth remaining” value was 0.835. With `Clc1ccc(-c2c[n+](Cc3ccc(Cl)cc3Cl)c3n2CCCCC3)cc1` the Potency was 5.64 µM (active). With `CCc1nc(SCC(=O)Nc2ccc(N(C)C)cc2)n[nH]1` the Potency was 0.4 µM (active). For `COc1ccccc1N1CCN(CCC(=O)Nc2ccc(F)cc2)CC1`, the Potency was 18.3 µM (active). For `Cc1ccc(S(=O)(=O)Nc2ccc(C(=O)Nc3ccncc3)cc2)cc1`, the Potency was 26.3 µM (active). For `N#Cc1cccc(NC(=O)Cn2c3[n+](c4ccc(C(F)(F)F)cc42)CCCCC3)c1`, the Potency was 19.9 µM (active). With `CO[C@@H]1[C@@H](OC2OC(C)C(OC3CC(C)(O)C(OC(=O)CC(C)C)C(C)O3)C(N(C)C)C2O)[C@@H](CC=O)C[C@@H](C)C(=O)/C=C\C2O[C@H]2C[C@@H](C)OC(=O)C[C@H]1OC(C)=O` (stereo partly drawn) the Potency was 2.95 µM (active). In the case of `COc1cccc(CN2CCN(c3nc4nonc4nc3N3CCCCC3)CC2=O)c1`, the Potency is reported as 5.55 µM (active). With `CCC(=O)OC1C(N(C)C)CC(C)O[C@H]1O[C@H]1[C@H](C)[C@@H](O[C@H]2CC(OC)[C@@H](O)C(C)O2)[C@H](C)C(=O)O[C@@H](CC)[C@](C)(O)[C@@H](O)[C@H](C)C(=O)[C@@H](C)C[C@]1(C)O` (stereo partly drawn) the “fraction of growth remaining” value was 0.768. In the case of `CCCc1cc(=O)oc2cc(OC(C)C(=O)NCc3ccccn3)c(Cl)cc12` (stereo not drawn), the Potency is reported as 16.9 µM (active). In the case of `Cc1c(F)c(N2CCNC(C)C2)cc2c1c(=O)c(C(=O)O)cn2C1CC1` (stereo not drawn), the Potency is reported as 5.98 µM (active). With `CCOc1ccc(NC(=O)C[n+]2ccc(N(C)C)cc2)cc1` the Potency was 25.8 µM (active). With `Cc1ccc(CN2CCC(n3nccc3NC(=O)c3ccccc3C)CC2)o1` the fraction of growth remaining was 0.498 (active). For `COc1ccc2cc3cc(C(=O)Nc4ccc5c(c4)OCO5)oc3nc2c1`, the Potency was 48.3 µM (active). With `c1csc(CNc2ncnc3nc[nH]c23)c1` the “fraction of growth remaining” value was 0.572. In the case of `COc1ccc2c(ccc[n+]2CC(=O)c2ccccc2)c1`, the Potency is reported as 9.29 µM (active).
